Measurements: the supplement of paper PMC3545927
Some of the results follow. The true hit rate is not given.

Biological target: furin, P09958
Assay: furin cleavage Z-score vs untreated control; higher = more cleavage, active = 3.5 or more, inactive = 1 or less, 8 variable residues between constant flanks
Outline: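 Read counts from sequencing released DNA gave abundance for each bead-bound 8-mer peptide–cDNA fusion cut by purified furin over 7.5, 15 or 30 min. The cleavage Z-score compares log counts with furin-free reactions after lowess adjustment and median absolute deviation scaling.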
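Note: purified furin at 1:10 enzyme:substrate in 50 mM HEPES pH 7.5.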

furin, P09958, sequence (P09958 whole entry): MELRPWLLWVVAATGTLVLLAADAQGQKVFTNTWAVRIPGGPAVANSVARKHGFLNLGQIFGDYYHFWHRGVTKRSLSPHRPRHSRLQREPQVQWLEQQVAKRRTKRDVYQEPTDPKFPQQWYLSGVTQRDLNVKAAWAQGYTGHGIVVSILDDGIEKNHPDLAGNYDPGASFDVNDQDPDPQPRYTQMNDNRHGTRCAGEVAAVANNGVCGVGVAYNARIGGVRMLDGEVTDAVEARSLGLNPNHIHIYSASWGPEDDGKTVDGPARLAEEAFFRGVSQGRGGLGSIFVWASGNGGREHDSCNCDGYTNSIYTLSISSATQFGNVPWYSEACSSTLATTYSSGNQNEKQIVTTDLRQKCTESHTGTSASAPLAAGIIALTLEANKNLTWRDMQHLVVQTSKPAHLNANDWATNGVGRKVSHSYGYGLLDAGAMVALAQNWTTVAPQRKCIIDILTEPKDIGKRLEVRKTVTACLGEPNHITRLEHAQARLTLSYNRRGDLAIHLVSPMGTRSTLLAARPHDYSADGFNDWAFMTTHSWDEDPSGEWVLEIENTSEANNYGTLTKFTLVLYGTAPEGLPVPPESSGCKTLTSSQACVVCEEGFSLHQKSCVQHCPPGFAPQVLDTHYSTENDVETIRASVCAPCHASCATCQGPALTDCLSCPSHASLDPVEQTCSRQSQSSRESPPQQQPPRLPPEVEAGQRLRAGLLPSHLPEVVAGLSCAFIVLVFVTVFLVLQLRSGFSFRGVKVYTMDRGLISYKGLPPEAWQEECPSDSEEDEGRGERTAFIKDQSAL

B1: HC2402 (peptide)
chain: CAEVPCHRQSAGNASASA
7.5 min
  furin cleavage Z-score: 0.566 (inactive)
15 min
  furin cleavage Z-score: 0.909 (inactive)
30 min
  furin cleavage Z-score: 1.17

B2: FS-2532 (peptide)
chain: CARVKRPQLMAGNASASA
7.5 min
  furin cleavage Z-score: 1.35
15 min
  furin cleavage Z-score: -0.179 (inactive)
30 min
  furin cleavage Z-score: -0.384 (inactive)

B3: FS-1864 (peptide)
chain: CARQKRRAKPAGNASASA
7.5 min
  furin cleavage Z-score: 5.33 (active)
15 min
  furin cleavage Z-score: 6.71 (active)
30 min
  furin cleavage Z-score: 6.66 (active)

B4: FS-2197 (peptide)
chain: CARVKRRADPAGNASASA
7.5 min
  furin cleavage Z-score: 8.92 (active)
15 min
  furin cleavage Z-score: 9.27 (active)
30 min
  furin cleavage Z-score: 8.27 (active)

B5: FS-2619 (peptide)
chain: CARVKRVSHSAGNASASA
7.5 min
  furin cleavage Z-score: -0.25 (inactive)
15 min
  furin cleavage Z-score: 0.383 (inactive)
30 min
  furin cleavage Z-score: 1.16

B6: FS-1865 (peptide)
chain: CARQKRREERAGNASASA
7.5 min
  furin cleavage Z-score: -0.0741 (inactive)
15 min
  furin cleavage Z-score: 1.57
30 min
  furin cleavage Z-score: 0.905 (inactive)

B7: FS-2290 (peptide)
chain: CARQKRNKIPAGNASASA
7.5 min
  furin cleavage Z-score: 0.00727 (inactive)
15 min
  furin cleavage Z-score: -0.821 (inactive)
30 min
  furin cleavage Z-score: 0.672 (inactive)

B8: FS-2243 (peptide)
chain: CARVKRYRQSAGNASASA
7.5 min
  furin cleavage Z-score: 3.13
15 min
  furin cleavage Z-score: 4.29 (active)
30 min
  furin cleavage Z-score: 5.21 (active)

B9: FS-1940 (peptide)
chain: CARVPRDWDPAGNASASA
7.5 min
  furin cleavage Z-score: -0.333 (inactive)
15 min
  furin cleavage Z-score: -0.446 (inactive)
30 min
  furin cleavage Z-score: 1.11

B10: FS-2318 (peptide)
chain: CARVKRRLLMAGNASASA
7.5 min
  furin cleavage Z-score: 1.78
15 min
  furin cleavage Z-score: 2.84
30 min
  furin cleavage Z-score: 5.21 (active)

B11: HC2006 (peptide)
chain: CAVMCCSMSYAGNASASA
7.5 min
  furin cleavage Z-score: 0.223 (inactive)
15 min
  furin cleavage Z-score: 0.521 (inactive)
30 min
  furin cleavage Z-score: 0.261 (inactive)

B12: HC120 (peptide)
chain: CAVVCCPMSYAGNASASA
7.5 min
  furin cleavage Z-score: -0.00854 (inactive)
15 min
  furin cleavage Z-score: 1.19
30 min
  furin cleavage Z-score: 0.154 (inactive)

B13: FS-2531 (peptide)
chain: CARVKRPIENAGNASASA
7.5 min
  furin cleavage Z-score: -0.853 (inactive)
15 min
  furin cleavage Z-score: 0.717 (inactive)
30 min
  furin cleavage Z-score: -0.955 (inactive)

B14: FS-2533 (peptide)
chain: CARVKRRIENAGNASASA
7.5 min
  furin cleavage Z-score: 4.86 (active)
15 min
  furin cleavage Z-score: 7.07 (active)
30 min
  furin cleavage Z-score: 8.34 (active)

B15: FS-2099 (peptide)
chain: CARVKRFIQEAGNASASA
7.5 min
  furin cleavage Z-score: 5.75 (active)
15 min
  furin cleavage Z-score: 5.53 (active)
30 min
  furin cleavage Z-score: 5.92 (active)

B16: FS-2804 (peptide)
chain: CARSFRRIAGAGNASASA
7.5 min
  furin cleavage Z-score: -0.414 (inactive)
15 min
  furin cleavage Z-score: -1.36 (inactive)
30 min
  furin cleavage Z-score: -1.34 (inactive)

B17: FS-1939 (peptide)
chain: CARVKRQKISAGNASASA
7.5 min
  furin cleavage Z-score: 2.51
15 min
  furin cleavage Z-score: 3.08
30 min
  furin cleavage Z-score: 4.8 (active)

B18: FS-2242 (peptide)
chain: CARVKRTHVPAGNASASA
7.5 min
  furin cleavage Z-score: 4.22 (active)
15 min
  furin cleavage Z-score: 8.01 (active)
30 min
  furin cleavage Z-score: 3.97 (active)

B19: HC2506 (peptide)
chain: CASTMCSAHLAGNASASA
7.5 min
  furin cleavage Z-score: -0.111 (inactive)
15 min
  furin cleavage Z-score: 1.36
30 min
  furin cleavage Z-score: 2.15

B20: HC1817 (peptide)
chain: CADSMEECSQAGNASASA
7.5 min
  furin cleavage Z-score: 1.19
15 min
  furin cleavage Z-score: 1.94
30 min
  furin cleavage Z-score: 0.888 (inactive)

B21: HC2449 (peptide)
chain: CAEYEVPCHRAGNASASA
7.5 min
  furin cleavage Z-score: -0.191 (inactive)
15 min
  furin cleavage Z-score: 0.0222 (inactive)
30 min
  furin cleavage Z-score: -0.958 (inactive)

B22: FS-947 (peptide)
chain: CANSSRSKKPAGNASASA
7.5 min
  furin cleavage Z-score: -0.794 (inactive)
15 min
  furin cleavage Z-score: -0.615 (inactive)
30 min
  furin cleavage Z-score: -1.7 (inactive)

B23: FS-1872 (peptide)
chain: CARVKRNILAAGNASASA
7.5 min
  furin cleavage Z-score: 5.27 (active)
15 min
  furin cleavage Z-score: 8.45 (active)
30 min
  furin cleavage Z-score: 8.24 (active)

B24: FS-1840 (peptide)
chain: CARSIRDILAAGNASASA
7.5 min
  furin cleavage Z-score: -1.31 (inactive)
15 min
  furin cleavage Z-score: 1.74
30 min
  furin cleavage Z-score: 2.38

B25: FS-406 (peptide)
chain: CACVLRSKRDAGNASASA
7.5 min
  furin cleavage Z-score: 9.82 (active)
15 min
  furin cleavage Z-score: 8.74 (active)
30 min
  furin cleavage Z-score: 6.13 (active)

B26: FS-335 (peptide)
chain: CAHWSMSKRDAGNASASA
7.5 min
  furin cleavage Z-score: -1.15 (inactive)
15 min
  furin cleavage Z-score: 0.288 (inactive)
30 min
  furin cleavage Z-score: 0.917 (inactive)

B27: FS-407 (peptide)
chain: CACVSRSKRDAGNASASA
7.5 min
  furin cleavage Z-score: 13 (active)
15 min
  furin cleavage Z-score: 10.3 (active)
30 min
  furin cleavage Z-score: 7.76 (active)
